± gives the standard deviation of the averaged measurements.
Test system: E18 rat cortical neuron-glia co-culture
Experiment: fiber score / MBP score (myelination specific beyond OL differentiation) (ratio); higher = more myelination-specific MBP alignment
Conditions: 1 µM; treatment time: 8 days (DIV5-DIV13)
Method in brief: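 Primary E18 rat cortical co-cultures (papain-dissociated, 20,000 cells/well on poly-d-lysine/laminin 96-well plates) received library compounds at 1 or 5 µM in myelination medium from DIV5 to DIV13. Cells were fixed in 4 % paraformaldehyde and immunostained for MBP and Olig2 with DAPI, and four 10X fields per well in duplicate wells were analysed. The read-out is fiber score (continuous MBP fiber length per Olig2+ nucleus) divided by MBP score (thresholded MBP area × intensity per Olig2+ nucleus).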

Structure (SMILES) | fiber score / MBP score
Cc1occc(=O)c1O [Maltol] | 0.739
CCCC1O[C@@H]2C[C@H]3[C@@H]4CCC5=CC(=O)C=C[C@]5(C)[C@H]4[C@@H](O)C[C@]3(C)[C@]2(C(=O)CO)O1 (some centres undefined) [Budesonide] | 0.86
CC(C(=O)O)c1ccc(-c2ccccc2)c(F)c1 (centres undefined) [Flurbiprofen] | 0.667 ± 0.24
CN1CCN(C2=Nc3cc(F)ccc3Cc3ccccc32)CC1 [Fluperlapine] | 1.15
CCCCC(=O)O[C@H]1CC[C@H]2[C@@H]3CCc4cc(O)ccc4[C@H]3CC[C@]12C [Estradiol valerate] | 1.07
CC1(C)S[C@@H]2[C@H](NC(=O)[C@H](N)c3ccccc3)C(=O)N2[C@H]1C(=O)O [Ampicillin] | 0.301
CNC(=C[N+](=O)[O-])NCCSCc1csc(CN(C)C)n1 [Nizatidine] | 0.895
Cc1ccc(C)c(OCCCC(C)(C)C(=O)O)c1 [Gemfibrozil] | 0.476
Nc1ccc2cn[nH]c2c1 [6-Aminoindazole] | 0.529
COC(=O)C1=C(C)NC(C)=C(C(=O)OC)C1c1ccccc1[N+](=O)[O-] [Nifedipine] | 0.768
CCC(=O)NS(=O)(=O)c1ccc(-c2c(-c3ccccc3)noc2C)cc1 [Parecoxib] | 0.57
CCOC(=O)C1=C(C)NC(C)=C(C(=O)OC)C1c1cccc(Cl)c1Cl (centres undefined) [Felodipine] | 1.27
CN1[C@@H]2CC[C@H]1C[C@@H](OC(=O)c1c[nH]c3ccccc13)C2 [Tropisetron] | 0.706
CN1CCC(=C2c3ccccc3CC(=O)c3sccc32)CC1 [Ketotifen] | 1.03
CN1CCN2c3ncccc3Cc3ccccc3C2C1 (centres undefined) [Mirtazapine] | 0.861
NS(=O)(=O)c1cc(C2(O)NC(=O)c3ccccc32)ccc1Cl (centres undefined) [Chlorthalidone] | 1.29
COc1ccc([C@@H]2Sc3ccccc3N(CCN(C)C)C(=O)[C@@H]2OC(C)=O)cc1 [Diltiazem] | 0.782
CC[N+](C)(CC)CCOC(=O)C(O)(c1ccccc1)C1CCCCC1 (centres undefined) [Oxyphenonium] | 0.849
C[C@H]1C[C@@H]2[C@H]([C@@H](O)C[C@@]3(C)[C@H]2CC[C@]3(O)C(=O)CO)[C@@]2(C)C=CC(=O)C=C12 [Methylprednisolone] | 0.918
COc1ccc2cc([C@H](C)C(=O)O)ccc2c1 [Naproxen] | 0.831
COc1cc2nc(N3CCN(C(=O)c4ccco4)CC3)nc(N)c2cc1OC [Prazosin] | 0.568
COc1cc(C)nc(-n2nc(C)cc2OC)n1 [Epirizole] | 0.549
CCCCC[C@H](O)/C=C/[C@H]1[C@H](O)CC(=O)[C@@H]1CCCCCCC(=O)O [Alprostadil] | 1.12
CC[C@@H](CO)NCCN[C@@H](CC)CO [Ethambutol] | 0.781
CC(=O)Nc1nnc(S(N)(=O)=O)s1 [Acetazolamide] | 0.846

Same assay, conditions: 5 µM; treatment time: 8 days (DIV5-DIV13)

Structure (SMILES) | fiber score / MBP score
Cc1nccn1CC1CCc2c(c3ccccc3n2C)C1=O (centres undefined) [Ondansetron] | 0.404 ± 0.053
Cc1ncc([N+](=O)[O-])n1CC(C)O (centres undefined) [Secnidazole] | 0.618
O=C(c1ccc(F)cc1)C1CCN(CCn2c(=S)[nH]c3ccccc3c2=O)CC1 [Altanserin] | 0.605
Cc1onc(-c2ccccc2)c1-c1ccc(S(N)(=O)=O)cc1 [Valdecoxib] | 0.733
NC(=O)OCC(COC(N)=O)c1ccccc1 [Felbamate] | 0.769
Brc1c(NC2=NCCN2)ccc2nccnc12 [Brimonidine] | 0.784
Cc1ncc([N+](=O)[O-])n1CCO [Metronidazole] | 0.794
CN1CCN(C2=Nc3ccccc3Oc3ccc(Cl)cc32)CC1 [Loxapine] | 0.903
CC(C)(C#N)c1cc(Cn2cncn2)cc(C(C)(C)C#N)c1 [Anastrozole] | 0.734
CN(C)C(=O)C(CCN1CCC(O)(c2ccc(Cl)cc2)CC1)(c1ccccc1)c1ccccc1 [Loperamide] | 0.368
CC1(C)O[C@@H]2C[C@H]3[C@@H]4C[C@H](F)C5=CC(=O)C=C[C@]5(C)[C@@]4(F)[C@@H](O)C[C@]3(C)[C@]2(C(=O)CO)O1 [Fluocinolone Acetonide] | 0.825
COc1cc(C(=O)NS(=O)(=O)c2ccccc2C)ccc1Cc1cn(C)c2ccc(NC(=O)OC3CCCC3)cc12 [Zafirlukast] | 0.714
CNC[C@H](O)c1ccc(O)c(O)c1 [Epinephrine] | 3.29
NS(=O)(=O)c1cc2c(cc1Cl)NCNS2(=O)=O [Hydrochlorothiazide] | 0.819
Cc1occc(=O)c1O [Maltol] | 0.672
CCCC1O[C@@H]2C[C@H]3[C@@H]4CCC5=CC(=O)C=C[C@]5(C)[C@H]4[C@@H](O)C[C@]3(C)[C@]2(C(=O)CO)O1 (some centres undefined) [Budesonide] | 0.762
CC(C(=O)O)c1ccc(-c2ccccc2)c(F)c1 (centres undefined) [Flurbiprofen] | 0.793 ± 0.03
CN1CCN(C2=Nc3cc(F)ccc3Cc3ccccc32)CC1 [Fluperlapine] | 0.587
CCCCC(=O)O[C@H]1CC[C@H]2[C@@H]3CCc4cc(O)ccc4[C@H]3CC[C@]12C [Estradiol valerate] | 1.04
CC1(C)S[C@@H]2[C@H](NC(=O)[C@H](N)c3ccccc3)C(=O)N2[C@H]1C(=O)O [Ampicillin] | 0.192

Structure (SMILES) | fiber score / MBP score
CNC(=C[N+](=O)[O-])NCCSCc1csc(CN(C)C)n1 [Nizatidine] | 0.816
Cc1ccc(C)c(OCCCC(C)(C)C(=O)O)c1 [Gemfibrozil] | 0.995
Nc1ccc2cn[nH]c2c1 [6-Aminoindazole] | 0.815
COC(=O)C1=C(C)NC(C)=C(C(=O)OC)C1c1ccccc1[N+](=O)[O-] [Nifedipine] | 0.919
CCC(=O)NS(=O)(=O)c1ccc(-c2c(-c3ccccc3)noc2C)cc1 [Parecoxib] | 1.01
CCOC(=O)C1=C(C)NC(C)=C(C(=O)OC)C1c1cccc(Cl)c1Cl (centres undefined) [Felodipine] | 0.858
CN1[C@@H]2CC[C@H]1C[C@@H](OC(=O)c1c[nH]c3ccccc13)C2 [Tropisetron] | 0.562
CN1CCC(=C2c3ccccc3CC(=O)c3sccc32)CC1 [Ketotifen] | 0.58
CN1CCN2c3ncccc3Cc3ccccc3C2C1 (centres undefined) [Mirtazapine] | 1.07
NS(=O)(=O)c1cc(C2(O)NC(=O)c3ccccc32)ccc1Cl (centres undefined) [Chlorthalidone] | 1.09
COc1ccc([C@@H]2Sc3ccccc3N(CCN(C)C)C(=O)[C@@H]2OC(C)=O)cc1 [Diltiazem] | 0.558
CC[N+](C)(CC)CCOC(=O)C(O)(c1ccccc1)C1CCCCC1 (centres undefined) [Oxyphenonium] | 0.703
C[C@H]1C[C@@H]2[C@H]([C@@H](O)C[C@@]3(C)[C@H]2CC[C@]3(O)C(=O)CO)[C@@]2(C)C=CC(=O)C=C12 [Methylprednisolone] | 1.01
COc1ccc2cc([C@H](C)C(=O)O)ccc2c1 [Naproxen] | 0.859
COc1cc2nc(N3CCN(C(=O)c4ccco4)CC3)nc(N)c2cc1OC [Prazosin] | 1
COc1cc(C)nc(-n2nc(C)cc2OC)n1 [Epirizole] | 0.623
CCCCC[C@H](O)/C=C/[C@H]1[C@H](O)CC(=O)[C@@H]1CCCCCCC(=O)O [Alprostadil] | 0.695
CC[C@@H](CO)NCCN[C@@H](CC)CO [Ethambutol] | 0.753
CC(=O)Nc1nnc(S(N)(=O)=O)s1 [Acetazolamide] | 0.99
